Test [1] has as its target Bile acid receptor (Homo sapiens) (UniProt Q96RI1). Put plainly: qHTS assay for small molecule antagonists of farnesoid X receptor signaling (AID 588526). Also: % is scaled to controls: 0 for no effect and ±100 for the full control effect. Summed up: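 Concentration-response titrations were fitted to the Hill equation for half-maximal inhibition and maximal response, with data normalised to 50 uM chenodeoxycholic acid and DMSO control wells. Cells: FXR-UAS-bla HEK293T, dialyzed FBS.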
(In qHTS, concentration-response curves come from the screen itself.)

For test [2], the target named is Glucocorticoid receptor (Homo sapiens) (UniProt P04150). The experiment in a line: qHTS assay for small molecule agonists of glucocorticoid receptor signaling (AID 588532; active = well fitted curve in the direction sought with a large enough effect in the signal ratio, with a control signal flat; the % refers to the signal ratio;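 also: 100% = dexamethasone at 0.1 µM and 0% = DMSO only wells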). The note with it: HeLa MMTV-bla, beta-lactamase ratio, agonist, 18 h; stronger effect = higher value; percent of dexamethasone control, DMSO zero. Summed up:
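MMTV-bla HeLa, beta-lactamase reporter; medium with 1% charcoal/dextran-stripped FBS; cpds up to 92 uM, 18 h, 37 C; CCF4 readout 460/530 nm; Hill fit → EC50, efficacy vs 0.1 uM dexamethasone = 100%.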

For test [3] the target is unchanged. The experiment in a line: qHTS assay for small molecule antagonists of glucocorticoid receptor signaling (AID 588533; active = well fitted inhibition curve with a large enough effect in the signal ratio, with a control signal flat, not every such curve was filed as active; the % refers to the signal ratio;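 also: cells stimulated with 2 nM dexamethasone as agonist; % is scaled to controls: 0 for no effect and ±100 for the full control effect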). The procedure, abridged:
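Antagonist-mode qHTS: compound titrations added to GRE-bla HeLa cells, then dexamethasone 2 nM final; 18 h, 37 C. CCF4 FRET fluorescence normalized to dexamethasone and DMSO; IC50 from Hill fit.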

Test [4] deals with Peroxisome proliferator-activated receptor delta (Homo sapiens) (UniProt Q03181). Put plainly: qHTS assay for small molecule antagonists of peroxisome proliferator-activated receptor delta signaling (AID 588535; active = well fitted inhibition curve with a large enough effect in the signal ratio, with a control signal flat, not every such curve was filed as active; the % refers to the signal ratio). The procedure, abridged: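 Inhibition of PPAR-delta response element-driven beta-lactamase expression is measured in HEK293T cells exposed to a compound titration series for 18 hrs at 37 C. Half-maximal inhibition comes from Hill equation fitting.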

The target of test [5] is Thyroid hormone receptor beta (Homo sapiens) (UniProt P10828). The experiment in a line: qHTS assay for small molecule antagonists of thyroid hormone receptor beta signaling (AID 588547; active = well fitted inhibition curve with a large enough effect in the signal ratio, with a control signal flat, not every such curve was filed as active; the % refers to the signal ratio;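 also: cells stimulated with 0.4 nM T3 agonist during compound exposure; series mostly up to about 77 µM; % is scaled to controls: 0 for no effect and ±100 for the full control effect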). The note with it: TR-UAS-bla HEK293, beta-lactamase ratio, antagonist mode, 18 h. The procedure, abridged: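 TR-UAS-bla GripTite HEK293 cells in 2% charcoal/dextran FBS medium were preincubated 4 h at 37 C, given compound (0.59 nM to 92 uM) plus 0.4 nM T3 (final) for 18 h, then CCF4 for 2 h at RT; Hill fit gave IC50.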

Test [6] can be described thus: qHTS assay for small molecule agonists of the antioxidant response element (ARE) signaling pathway (AID 651741; active = well fitted activation curve with a large enough effect in the signal ratio; the % refers to the signal ratio; also: potency is read from the fitted curve at half-maximal effect; as to activation: % of control where 0% means no effect). Summed up:
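Reporter: beta-lactamase under ARE, stably in HepG2. Exposure: 16 h, 37 C, compounds delivered in DMSO by pin tool after 5 h cell preincubation. Readout: FRET substrate fluorescence after 2 h at RT.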

Test [7] can be described thus: qHTS assay for small molecule agonists of the antioxidant response element (ARE) signaling pathway measured by Nrf2-dependant transcriptional activity (AID 720636; active = well fitted activation curve with a large enough effect in the repeat runs; also: % of control where 0% means no effect). Summed up: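 ARE-luc HepG2 cells carrying an Nrf2-responsive luciferase reporter were plated in medium with 1% dialyzed FBS, left 6 hr at 37 C to attach, then exposed to compound for 16 hr. Luciferase luminescence was read after ONE-Glo addition.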

In test [8] the target is Androgen receptor (Homo sapiens) (UniProt P10275). Put plainly: qHTS assay for small molecule agonists of androgen receptor signaling (AID 588515; active = well fitted curve in the direction sought with a large enough effect in the signal ratio, with a control signal flat; the % refers to the signal ratio; also: % is scaled to controls: 0 for no effect and ±100 for the full control effect). The note with it: AR-UAS-bla HEK293, beta-lactamase ratio, agonist 16 h; activation: stronger effect = higher value. The procedure, abridged:
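Stimulation of an AR-responsive β-lactamase reporter in GripTite HEK293 cells was measured after 16 h compound exposure at 37 °C, via CCF4 fluorescence after 2 h RT. EC50 from Hill fits, normalized to R1881 at 30 nM.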

Test [9] has the same target. Put plainly: qHTS assay for small molecule antagonists of androgen receptor signaling (AID 588516; active = well fitted curve in the direction sought with a large enough effect in the signal ratio, with a control signal flat, not every such curve was filed as active; the % refers to the signal ratio; also: % is scaled to controls: 0 for no effect and ±100 for the full control effect). The procedure, abridged: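 Antagonist mode: inhibition of R1881-stimulated (10 nM final) bla reporter in GeneBLAzer AR HEK 293 cells, 16 h at 37C, compounds titrated. IC50 and efficacy from Hill-equation fits of 405/460–530 nm FRET ratios.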
Test [10] can be described thus: qHTS assay for small molecule activators of the p53 signaling pathway (AID 651743; active = well fitted activation curve with a large enough effect in the signal ratio, not every such curve was filed as active; the % refers to the signal ratio; also: series mostly up to about 92 µM; % of control where 0% means no effect). The note with it: HCT-116 p53RE-bla, beta-lactamase FRET ratio, 16 h; activation: stronger effect = higher value. Summed up: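 Agonist-mode quantitative HTS in HCT-116 cells carrying a p53-response-element beta-lactamase reporter; 16 h compound treatment at 37 C, then FRET substrate loading for 2 h at room temperature and fluorescence read.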

“And” between values parts separate entries of the source, which are not always exact repeats. Equal values may be shown once. Records with an inconclusive call do not appear. A number with no mark means an inactive call. The source made the active and inactive calls. Unless noted, calls follow the shape of the full dose curve.

Sequence of Bile acid receptor (Homo sapiens) (Q96RI1 whole entry, looked up): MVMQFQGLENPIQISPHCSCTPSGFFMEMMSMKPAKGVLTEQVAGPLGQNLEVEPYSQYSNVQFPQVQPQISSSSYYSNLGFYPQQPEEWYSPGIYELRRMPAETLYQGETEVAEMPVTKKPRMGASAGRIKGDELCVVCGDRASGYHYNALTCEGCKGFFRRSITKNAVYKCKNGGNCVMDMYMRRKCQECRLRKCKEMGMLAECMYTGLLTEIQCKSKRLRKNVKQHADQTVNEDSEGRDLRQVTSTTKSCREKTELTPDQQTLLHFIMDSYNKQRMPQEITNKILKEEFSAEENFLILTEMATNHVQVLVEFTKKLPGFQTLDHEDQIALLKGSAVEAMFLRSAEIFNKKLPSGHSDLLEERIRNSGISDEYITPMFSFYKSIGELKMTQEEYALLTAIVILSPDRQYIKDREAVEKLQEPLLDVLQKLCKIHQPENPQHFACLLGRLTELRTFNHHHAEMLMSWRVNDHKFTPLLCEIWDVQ
Sequence of Glucocorticoid receptor (Homo sapiens) (P04150 whole entry, looked up): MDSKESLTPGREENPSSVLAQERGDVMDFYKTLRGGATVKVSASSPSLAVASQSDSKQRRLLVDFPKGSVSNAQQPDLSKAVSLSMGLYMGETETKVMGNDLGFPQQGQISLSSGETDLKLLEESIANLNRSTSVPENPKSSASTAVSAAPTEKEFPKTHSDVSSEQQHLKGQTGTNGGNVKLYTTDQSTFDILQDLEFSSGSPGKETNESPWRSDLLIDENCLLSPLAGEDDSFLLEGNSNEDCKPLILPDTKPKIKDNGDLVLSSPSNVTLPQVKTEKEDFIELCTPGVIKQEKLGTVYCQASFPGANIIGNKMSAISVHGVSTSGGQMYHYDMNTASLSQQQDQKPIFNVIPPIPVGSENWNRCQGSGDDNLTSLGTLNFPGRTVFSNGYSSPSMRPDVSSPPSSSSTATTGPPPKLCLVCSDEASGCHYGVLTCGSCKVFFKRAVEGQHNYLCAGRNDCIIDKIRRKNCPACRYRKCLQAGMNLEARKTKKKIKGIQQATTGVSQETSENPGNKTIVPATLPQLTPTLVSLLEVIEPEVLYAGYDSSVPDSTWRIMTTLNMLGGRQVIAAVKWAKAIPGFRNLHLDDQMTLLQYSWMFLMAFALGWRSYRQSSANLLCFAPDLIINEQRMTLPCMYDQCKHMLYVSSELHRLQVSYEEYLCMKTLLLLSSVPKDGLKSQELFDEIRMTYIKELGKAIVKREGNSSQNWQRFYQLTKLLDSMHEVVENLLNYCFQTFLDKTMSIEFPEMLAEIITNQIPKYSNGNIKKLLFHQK
Sequence of Androgen receptor (Homo sapiens) (P10275 whole entry, looked up): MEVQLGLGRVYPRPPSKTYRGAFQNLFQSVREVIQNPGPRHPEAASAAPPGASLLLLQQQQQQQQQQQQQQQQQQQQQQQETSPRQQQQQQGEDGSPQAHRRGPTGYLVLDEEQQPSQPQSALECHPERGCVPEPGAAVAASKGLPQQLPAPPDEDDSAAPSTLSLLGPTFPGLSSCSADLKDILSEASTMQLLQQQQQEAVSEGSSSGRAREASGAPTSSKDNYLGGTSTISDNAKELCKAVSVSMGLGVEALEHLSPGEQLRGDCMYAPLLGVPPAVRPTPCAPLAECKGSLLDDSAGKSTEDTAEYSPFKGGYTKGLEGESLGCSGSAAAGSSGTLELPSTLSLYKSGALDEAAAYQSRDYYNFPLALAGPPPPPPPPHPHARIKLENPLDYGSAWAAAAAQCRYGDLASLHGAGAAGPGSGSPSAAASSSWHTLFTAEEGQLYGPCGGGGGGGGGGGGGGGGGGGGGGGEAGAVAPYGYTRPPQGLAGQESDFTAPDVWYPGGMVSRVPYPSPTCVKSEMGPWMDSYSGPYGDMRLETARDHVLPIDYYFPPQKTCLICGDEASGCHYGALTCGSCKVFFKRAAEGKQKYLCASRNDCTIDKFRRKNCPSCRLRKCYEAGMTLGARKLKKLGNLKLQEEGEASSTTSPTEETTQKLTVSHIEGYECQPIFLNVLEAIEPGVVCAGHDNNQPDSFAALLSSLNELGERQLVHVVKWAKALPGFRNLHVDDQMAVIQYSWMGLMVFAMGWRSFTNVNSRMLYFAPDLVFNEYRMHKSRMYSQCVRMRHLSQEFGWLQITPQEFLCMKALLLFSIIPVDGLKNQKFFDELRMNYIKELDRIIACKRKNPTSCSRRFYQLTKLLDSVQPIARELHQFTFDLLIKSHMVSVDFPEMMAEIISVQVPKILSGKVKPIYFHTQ
Sequence of Peroxisome proliferator-activated receptor delta (Homo sapiens) (Q03181 whole entry, looked up): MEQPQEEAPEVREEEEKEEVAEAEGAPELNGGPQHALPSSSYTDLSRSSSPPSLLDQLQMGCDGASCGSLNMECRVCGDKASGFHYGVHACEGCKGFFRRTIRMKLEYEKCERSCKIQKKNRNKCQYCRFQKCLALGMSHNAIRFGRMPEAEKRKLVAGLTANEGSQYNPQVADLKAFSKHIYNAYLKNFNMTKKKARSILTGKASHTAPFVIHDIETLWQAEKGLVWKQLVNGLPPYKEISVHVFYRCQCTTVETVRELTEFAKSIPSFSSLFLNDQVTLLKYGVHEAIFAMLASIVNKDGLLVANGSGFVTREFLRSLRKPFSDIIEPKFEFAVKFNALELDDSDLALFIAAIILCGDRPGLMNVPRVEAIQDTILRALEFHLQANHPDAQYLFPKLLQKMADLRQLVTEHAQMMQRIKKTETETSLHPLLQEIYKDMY
Sequence of Thyroid hormone receptor beta (Homo sapiens) (P10828 whole entry, looked up): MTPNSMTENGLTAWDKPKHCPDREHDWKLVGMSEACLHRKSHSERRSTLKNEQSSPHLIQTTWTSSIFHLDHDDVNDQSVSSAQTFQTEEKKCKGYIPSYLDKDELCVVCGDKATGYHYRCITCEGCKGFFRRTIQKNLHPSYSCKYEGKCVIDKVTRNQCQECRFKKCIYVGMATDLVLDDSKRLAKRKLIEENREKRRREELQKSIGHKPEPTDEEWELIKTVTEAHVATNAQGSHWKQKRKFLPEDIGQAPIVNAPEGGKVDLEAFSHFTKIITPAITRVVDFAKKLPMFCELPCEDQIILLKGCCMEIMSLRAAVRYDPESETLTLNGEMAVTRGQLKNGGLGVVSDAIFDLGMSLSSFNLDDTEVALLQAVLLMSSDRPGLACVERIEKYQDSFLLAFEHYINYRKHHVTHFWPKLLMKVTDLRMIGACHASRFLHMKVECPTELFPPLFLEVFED

In the case of `C/C=C/C=C/CCCCCCCO`, the Potency entry in test [1], in test [3], in test [4], in test [6] and in [7] was “inactive” throughout. The activation in [2] is -6.08%. In addition, the activity change % (negative = inhibition) in test [5] was -0.935%.
With `COC(=O)c1c(Cl)nn(C)c1S(=O)(=O)NC(=O)Nc1nc(OC)cc(OC)n1`, the activation is 5.65% in test [8], -2.96% in test [2] and -0.555% in test [10]. In addition, in test [9], the call was inactive. Moreover, the Potency result in test [1], in test [3], in test [4] and in test [7] was “inactive” each time. Besides, the activity change % (negative = inhibition) in [5] was -5.79%.
With `CCSC(=O)N(CC(C)C)CC(C)C`, the activation is 3.31% in test [8], -2.35% in [2] and -3.92% in test [10]. In [9], the compound was classed as inactive. The Potency result in test [4], in test [6] and in [7] was “inactive” throughout.
Take `C=Cc1ccc(P(c2ccccc2)c2ccccc2)cc1`: the values for the activation in test [8] and in test [2] were 8.38% and -2.27%, respectively. In test [9], the compound was called inactive. In addition, the Potency entry in test [1], in test [3], in test [4], in test [6] and in test [7] was “inactive” throughout. For the same compound, the activity change % (negative = inhibition) in test [5] is 9.12%.
Turning to `CCCCCC1CCC(=O)O1` (centres undefined), the Potency result in test [1] and in [3] was “inactive” each time. Also, the values for the activation in [2] and in [10] were -5.15% and 0.985%, respectively.
As for `CCCCN(CCCC)CCCC`, the Potency entry in test [1], in test [3], in [4] and in [6] was “inactive” each time. Also, the activation in test [2] is 8.81%. For the same compound, the activity change % (negative = inhibition) in test [5] was -2.52%.
Take `CCCCCCCCCC(C)=O`: the activation in test [8] was -3.13%; in [2] it was -12.1%; in test [10] it was -2.23%. Moreover, in [9], the result was inactive. The Potency entry in test [3], in test [4], in test [6] and in [7] was “inactive” throughout. For the same compound, in [5], the activity change % (negative = inhibition) is -10.7%.
In the case of `O=C1CCCC/C=C/CCCCCCCCCO1`, the activation in test [8] was 0.71%; in [2] it was -15.4%; in test [10], 0.177%. In test [9], the compound was classed as inactive. Further, the Potency entry in test [1], in [3], in test [4], in test [6] and in [7] was “inactive” throughout. Further, in test [5], the activity change % (negative = inhibition) is -13.1%.
For `CCCCCCCCCCCCCCCCCCN`, the activation in [8] is -9.22%; in test [2], -6.46%; in test [10] it was -1.5%. The compound was classed as inactive in [9]. Further, the Potency entry in test [1], in test [3] and in test [4] was “inactive” throughout. Also, the activity change % (negative = inhibition) in [5] was 13%.
For `CC(C)(C)c1cccc(C(C)(C)C)c1O`, the Potency entry in test [1], in test [3], in test [4] and in test [6] was “inactive” each time. Moreover, the activation was -7.64% in test [2] and -0.526% in [10]. The activity change % (negative = inhibition) in [5] was 16.3%.
For the compound `CCCCC(CC)C(=O)OCCOCCOCCOC(=O)C(CC)CCCC` (centres undefined), the activation in test [8] was 6.77%; in test [2], -10%; in test [10] it was 0.679%. Moreover, the call in [9] was inactive. For the same compound, the Potency result in [3], in test [6] and in test [7] was “inactive” each time. Moreover, in test [5], the activity change % (negative = inhibition) was 12.7%.
For `O=C(O)c1ccc2c(c1)C(=O)OC2=O`, the activation in test [8] was 5.43%; in test [2], 1.9%. For the same compound, the result in test [9] was inactive. For the same compound, the Potency entry in [1], in test [3] and in test [7] was “inactive” in each case. For the same compound, the activity change % (negative = inhibition) in test [5] is 1.57%.
As to `Cc1ccc(C(=O)c2ccccc2)cc1`, the activation in test [8] was 1.33%; in test [2], 2.58%; in [10], 3.79%. In addition, the result in [9] was inactive. Further, the Potency entry in test [1], in [3], in [4] and in test [6] was “inactive” each time. Moreover, in [5], the activity change % (negative = inhibition) was -19.1%.
Turning to `C=C[Si](OCCOC)(OCCOC)OCCOC`, the Potency entry in [1], in test [3], in test [4], in test [6] and in test [7] was “inactive” throughout. Also, in test [2], the activation is -9.96%.
With `CCCCCCCCCCCCCCCCCC(N)=O`, the activation in test [8] is 5.45%; in test [2], -6.09%; in test [10], 0.913%. The outcome in [9] was inactive. Moreover, the Potency result in test [1], in [3] and in [4] was “inactive” in each case. Besides, the activity change % (negative = inhibition) in [5] is -14.9%.
In the case of `C[Si](Cl)(Cl)c1ccccc1`, the activation in test [8] is 5.21%; in test [2], 17.8%. Moreover, in test [9], the result was inactive. Further, the Potency entry in test [1], in [3], in [4] and in [7] was “inactive” throughout.
As for `NCCCCCCCCCCCC(=O)O`, the compound was called inactive in test [9]. In addition, the Potency entry in test [1], in test [3], in test [4], in test [6] and in test [7] was “inactive” in each case. Moreover, in test [2], the activation is 8.75%.
As for `Nc1c(N=Nc2ccc(S(=O)(=O)CCOS(=O)(=O)O)cc2)c(S(=O)(=O)O)cc2cc(S(=O)(=O)O)c(N=Nc3ccc(S(=O)(=O)CCOS(=O)(=O)O)cc3)c(O)c12`, the values for the activation in test [8] and in test [10] were 7.7% and -4.94%, respectively. Also, the Potency entry in test [1], in test [4] and in [7] was “inactive” each time. Moreover, in [5], the activity change % (negative = inhibition) was -6.2%. Moreover, in [6], the Potency is 30.6 µM (active).
On to `CC(C)Cc1c(C(=O)O)c(C(F)F)nc(C(F)(F)F)c1C1=NCCS1`, for which the activation was -2.77% in [8] and -1.35% in test [10]. Further, the result in test [9] was inactive. In addition, the Potency entry in test [1], in test [3], in test [6] and in [7] was “inactive” in each case. The activity change % (negative = inhibition) in [5] is -21.3%.
In the case of `C=Cc1ccccc1Br`, the compound was called inactive in test [9]. Moreover, the Potency result in [1], in test [3], in [4], in test [6] and in test [7] was “inactive” in each case. Further, the values for the activation in test [2] and in [10] were -5.73% and -6.55%, respectively. In test [5], the activity change % (negative = inhibition) was -5.89%.
As for `O=C(O)c1ccc(C(=O)O)c(C(=O)O)c1`, the activation in test [8] was -3.3%; in test [2], -1.87%. Besides, the result in test [9] was inactive. The Potency result in test [4] and in [7] was “inactive” each time. The activity change % (negative = inhibition) in test [5] is 8.09%.
Turning to `O=C(O)CCCCCCCCCCC(=O)O`, the Potency entry in test [1], in test [3], in test [4], in [6] and in test [7] was “inactive” throughout. Moreover, the activation in test [2] is -1.99%. The activity change % (negative = inhibition) in [5] is 17.5%.
`O=C(OCCOCCOC(=O)c1ccccc1)c1ccccc1`: the Potency result in [1] and in test [7] was “inactive” in each case. The activation is -2.84% in test [2] and 0.877% in test [10]. The activity change % (negative = inhibition) in test [5] was 0.94%.
As for `C=CC(=O)NC(C)(C)CS(=O)(=O)O`, the Potency entry in test [4] and in test [6] was “inactive” in each case. Moreover, the activity change % (negative = inhibition) in test [5] is 13.1% and 23.4%. In [10], the activation was 2.63% and -4%.
